Assay [1] has as its target Lysosomal acid glucosylceramidase (Homo sapiens) (UniProt P04062). Briefly: Glucocerebrosidase-p2 (AID 348; in the data active means potency below about 10 µM; further: potency means the concentration at half of the fitted maximal effect). Conditions: purified GBA, blue fluorogenic substrate, 40 min. An outline of the steps:
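Compounds titrated from 0.6 nM upwards against 0.2 nM enzyme in pH 5.9 citric acid/KH2PO4, taurocholate, tween-20; blue fluorogenic substrate 80 uM, 40 min room temperature, stopped and read Ex 365/Em 440 for AC50.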

Assay [2] is described as follows: AP1 Signaling Pathway (AID 357; active means well fitted curve in either direction with a large enough effect, not every such curve was filed as active;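 further: ME-180 reporter cells stimulated with EGF at its EC50 level; on the % scale 0 is the no-effect control and ±100 the full control effect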). Conditions: ME-180 AP-1-bla reporter, EGF-induced, beta-lactamase ratio, 5 h; at 7.69 µM (top of the series) unless noted. In outline: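 In this screen, ME-180 cells in Opti-MEM with 0.5% dialyzed FBS received EC50 EGF and compound titrations for 5 h. AP-1 reporter beta-lactamase was detected via CCF4 ratio, giving AC50 for positive and negative modulators.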

Assay [3] deals with Glucocorticoid receptor (Homo sapiens) (UniProt P04150). Briefly: GR-GFP Redistribution (AID 450;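 active means compounds whose dose series gives a full or clear partial fitted curve of increased nuclear translocation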; further: potency means the concentration at half of the fitted maximal effect). Particulars: U2OS GR-GFP nuclear translocation, laser cytometry, 2 h.
Sequence of Glucocorticoid receptor (Homo sapiens) (P04150 whole entry, looked up): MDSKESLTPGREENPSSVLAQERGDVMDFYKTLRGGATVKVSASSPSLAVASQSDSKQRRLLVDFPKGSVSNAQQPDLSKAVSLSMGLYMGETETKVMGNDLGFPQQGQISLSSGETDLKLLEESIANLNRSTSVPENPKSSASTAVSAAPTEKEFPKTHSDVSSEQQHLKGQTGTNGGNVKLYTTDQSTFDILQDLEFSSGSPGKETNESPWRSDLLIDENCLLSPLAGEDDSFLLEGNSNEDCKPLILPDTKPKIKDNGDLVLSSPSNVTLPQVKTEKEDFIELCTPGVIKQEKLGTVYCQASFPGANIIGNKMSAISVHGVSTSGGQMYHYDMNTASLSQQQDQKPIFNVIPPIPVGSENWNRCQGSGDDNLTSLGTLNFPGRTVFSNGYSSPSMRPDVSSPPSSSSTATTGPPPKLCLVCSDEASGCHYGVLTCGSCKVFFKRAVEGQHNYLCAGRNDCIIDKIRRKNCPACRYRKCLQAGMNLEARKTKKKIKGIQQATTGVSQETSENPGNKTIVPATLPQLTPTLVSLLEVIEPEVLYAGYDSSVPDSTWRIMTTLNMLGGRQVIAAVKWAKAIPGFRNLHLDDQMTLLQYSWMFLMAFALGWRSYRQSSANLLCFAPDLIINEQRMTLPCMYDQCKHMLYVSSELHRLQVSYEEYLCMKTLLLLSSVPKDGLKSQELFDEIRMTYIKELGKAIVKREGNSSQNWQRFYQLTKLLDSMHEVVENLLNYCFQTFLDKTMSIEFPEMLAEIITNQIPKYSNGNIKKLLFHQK
Assay [4] shares this target. Briefly: GR-EFC Redistribution (AID 451; calls by dose curve; further: potency means the concentration at half of the fitted maximal effect). Particulars: CHO-K1 GR-EFC translocation, beta-gal luminescence, 2 h. In outline:
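Translocation of GR-ED fusion to nuclear EA restores b-gal, read by luminescence after 1 h room-temperature detection. Engineered CHO-K1 biosensor cells, 1,000/well, exposed 2 h at 37 C to titrations up to 46 uM final.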

Assay [5] concerns the target 3',5'-cyclic-AMP phosphodiesterase 4B (Homo sapiens) (UniProt Q07343). Briefly: qHTS Assay for Inhibitors of PDE-IV (AID 607; active means well fitted activation curve with a large enough effect in the main read-out, with a control signal flat, not every such curve was filed as active; further: % of control where 0% means no effect). Conditions: HEK293 ACTOne CNG channel cells, membrane potential fluorescence; series mostly up to 22.9 µM. In outline: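 Live HEK293 cells with a modified cyclic nucleotide-gated (CNG) channel report intracellular cAMP via membrane-potential dye fluorescence (ex 535/em 590 nm). Endogenous PDE-IV was targeted. Compounds were tested at up to 22.9 uM final; RO 20-1724 100 uM served as control.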

Assay [6] can be described thus: qHTS Assay for Identification of Small Molecule Agonists for Hypoxia Response Element Signaling Pathway (AID 914; active means well fitted activation curve with a large enough effect in the signal ratio, with a control signal flat, not every such curve was filed as active; the % refers to the signal ratio; further: potency means the concentration at half of the fitted maximal effect). Conditions: ME-180 HRE-bla reporter, beta-lactamase ratio, CoCl2, 17 h; activation: stronger effect = higher value. An outline of the steps: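 AC50 values come from titration-series %Activity, taken as the 460/530nm ratio of CCF4 fluorescence (excitation 405nm). CellSensor HRE-bla ME-180 cells were treated 17 hours at 37 C with compound plus an EC50 level of CoCl2.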

Assay [7] in a line: qHTS Assay for Lipid Storage Modulators (AID 1519; calls by dose curve). Conditions: Drosophila S3 cells, BODIPY lipid droplet/cell ratio, laser cytometry, cells loaded with oleic acid; for activity change, negative = inhibition: at 57.5 µM (top of the series). In outline: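 Cells seeded at 5,000 per well were treated with compounds over a concentration series and loaded with oleic acid (400 uM, as added). Lipid droplet fluorescence (488 nm excitation, 500-530 nm channel) was read by laser-scanning cytometry and normalized to 20 uM Triacsin C.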

Assay [8] deals with Dual specificity protein kinase CLK4 (Homo sapiens) (UniProt Q9HAZ1). Briefly: qHTS Assay for Inhibitors of CDC-like Kinase 4 (Kinase-Glo Assay) (AID 1770). Further: nearly all actives have a fitted effect of over 65% in size. Further: potency means the concentration at half of the fitted maximal effect. Particulars: recombinant Clk4, Kinase-Glo ATP depletion luminescence; series mostly up to 66.7 µM. In outline: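 Substrate mix (RS peptide 100 uM, ATP 1 uM) dispensed, compound pinned in, then Clk4 added to 25 nM final. Incubated 4.5 h at RT; Kinase-Glo reagent added, luminescence read after 5 min.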
Sequence of Dual specificity protein kinase CLK4 (Homo sapiens) (Q9HAZ1 whole entry, looked up): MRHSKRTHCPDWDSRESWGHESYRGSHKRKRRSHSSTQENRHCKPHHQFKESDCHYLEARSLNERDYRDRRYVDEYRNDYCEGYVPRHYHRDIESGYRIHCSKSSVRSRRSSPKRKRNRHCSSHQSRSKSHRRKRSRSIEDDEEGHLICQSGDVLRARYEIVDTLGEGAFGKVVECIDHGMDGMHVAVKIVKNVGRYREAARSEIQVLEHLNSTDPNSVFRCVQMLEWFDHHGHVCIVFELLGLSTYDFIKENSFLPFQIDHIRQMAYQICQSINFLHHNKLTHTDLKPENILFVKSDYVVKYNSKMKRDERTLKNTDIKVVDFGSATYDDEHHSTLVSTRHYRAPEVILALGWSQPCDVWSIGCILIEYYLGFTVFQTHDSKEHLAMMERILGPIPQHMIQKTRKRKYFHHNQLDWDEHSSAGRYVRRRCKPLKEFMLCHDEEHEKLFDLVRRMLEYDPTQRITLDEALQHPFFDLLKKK

Assay [9] has the same target. Briefly: qHTS Assay for Inhibitors of CDC-like Kinase 4 (ADP-Glo Assay) (AID 1771). Further: nearly all actives have a fitted effect of over 70% in size. Further: potency means the concentration at half of the fitted maximal effect. Particulars: recombinant CLK4, ADP-Glo luminescence; series mostly up to 80 µM. An outline of the steps: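 25 nM Clk4 with 100 uM RS repeat peptide and 1 uM ATP (final) in buffer with 2 mM MgCl2, 0.5 mM EGTA, 2.5 mM DTT, 0.01% Triton X-100; 1 h at room temperature; ADP-Glo luminescence for ADP formed.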

Assay [10] has the same target. Briefly: qHTS Assay for Inhibitors of CDC-like Kinase 4 (ADP-FP Assay) (AID 1795). Further: nearly all actives have a fitted effect of over 60% in size. Further: potency means the concentration at half of the fitted maximal effect. Particulars: Transcreener ADP fluorescence polarization; series mostly up to 50 µM. In outline: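 Clk4 6.25 nM; RS peptide 100 uM; ATP 1 uM; 25 mM Tris pH 7.5, 10 mM MgCl2; 1 h reaction. ADP detected via antibody/orange tracer FP displacement; TG003 positive control.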
For assay [11], the target named is Ubiquitin carboxyl-terminal hydrolase 1 (Homo sapiens) (UniProt O94782). Briefly: Inhibitors of USP1/UAF1: Pilot qHTS (AID 504865).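 Further: rhodamine fluorescence freed from ubiquitin-rhodamine substrate followed over time; top concentration of the series differs between compounds; on the % scale 0 is the no-effect control and ±100 the full control effect; nearly all actives have a fitted effect of over 35% in size.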 Conditions: purified USP1/UAF1, Ub-rhodamine cleavage fluorescence; series mostly up to 54.9 µM. An outline of the steps: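 In 50mM HEPES pH 7.8 containing 0.5mM EDTA, 1mM TCEP, 0.1 mg/ml BSA and 0.01% Tween-20, 1nM USP1/UAF1 is exposed to compound for 15 min, then Ub-Rho (150nM final) is added and fluorescence is read over time.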
Sequence of Ubiquitin carboxyl-terminal hydrolase 1 (Homo sapiens) (O94782 whole entry, looked up): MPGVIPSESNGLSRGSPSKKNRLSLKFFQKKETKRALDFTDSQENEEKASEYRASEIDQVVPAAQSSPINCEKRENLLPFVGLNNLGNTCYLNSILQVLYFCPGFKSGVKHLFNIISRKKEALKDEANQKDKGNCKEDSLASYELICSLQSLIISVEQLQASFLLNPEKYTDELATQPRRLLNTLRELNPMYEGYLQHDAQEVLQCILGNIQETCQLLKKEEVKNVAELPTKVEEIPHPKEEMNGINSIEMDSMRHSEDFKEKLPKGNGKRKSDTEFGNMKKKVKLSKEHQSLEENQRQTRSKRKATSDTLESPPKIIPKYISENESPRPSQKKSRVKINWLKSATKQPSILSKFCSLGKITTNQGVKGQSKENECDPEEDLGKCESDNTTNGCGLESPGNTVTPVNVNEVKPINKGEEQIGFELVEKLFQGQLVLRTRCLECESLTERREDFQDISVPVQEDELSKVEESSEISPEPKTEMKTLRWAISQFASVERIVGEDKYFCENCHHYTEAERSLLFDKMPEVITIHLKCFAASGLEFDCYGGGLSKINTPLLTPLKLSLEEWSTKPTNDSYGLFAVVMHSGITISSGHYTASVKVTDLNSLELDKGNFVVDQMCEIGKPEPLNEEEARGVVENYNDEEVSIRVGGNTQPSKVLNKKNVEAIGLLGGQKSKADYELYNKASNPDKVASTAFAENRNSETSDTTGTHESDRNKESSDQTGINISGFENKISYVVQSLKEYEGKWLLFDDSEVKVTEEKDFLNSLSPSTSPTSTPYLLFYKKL

Assay [12] in a line: Primary qHTS for small molecule stabilizers of the endoplasmic reticulum resident proteome: Secreted ER Calcium Modulated Protein (SERCaMP) assay (AID 1508630). Further: on the % scale 0 is the no-effect control and ±100 the full control effect. Conditions: SH-SY5Y GLuc-SERCaMP (Gaussia luciferase released on ER calcium loss) secretion, thapsigargin, luminescence; series mostly up to 38.4 µM. In outline: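 GLuc-SERCaMP-expressing SH-SY5Y cells, pretreated 16 h with compound, are challenged with thapsigargin to empty ER calcium stores; after 4 h, coelenterazine is added directly to the medium and luminescence is imaged.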

For assay [13], the target named is Cytochrome P450 1A2 (Homo sapiens) (UniProt P05177). Briefly: p450-cyp1a2 (AID 410; calls by dose curve; further: potency means the concentration at half of the fitted maximal effect). Conditions: recombinant CYP1A2, luciferin-ME demethylation, luminescence; series mostly up to 57 µM. In outline: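 20nM CYP1A2 with 100uM Luciferin-ME (at Km) in 100mM KPO4; compound preincubated 10 min, NADPH regeneration added, 60 min at room temperature. Luciferin quantified by luminescence after detection reagent; normalized to 57 uM furafylline.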
Sequence of Cytochrome P450 1A2 (Homo sapiens) (P05177 whole entry, looked up): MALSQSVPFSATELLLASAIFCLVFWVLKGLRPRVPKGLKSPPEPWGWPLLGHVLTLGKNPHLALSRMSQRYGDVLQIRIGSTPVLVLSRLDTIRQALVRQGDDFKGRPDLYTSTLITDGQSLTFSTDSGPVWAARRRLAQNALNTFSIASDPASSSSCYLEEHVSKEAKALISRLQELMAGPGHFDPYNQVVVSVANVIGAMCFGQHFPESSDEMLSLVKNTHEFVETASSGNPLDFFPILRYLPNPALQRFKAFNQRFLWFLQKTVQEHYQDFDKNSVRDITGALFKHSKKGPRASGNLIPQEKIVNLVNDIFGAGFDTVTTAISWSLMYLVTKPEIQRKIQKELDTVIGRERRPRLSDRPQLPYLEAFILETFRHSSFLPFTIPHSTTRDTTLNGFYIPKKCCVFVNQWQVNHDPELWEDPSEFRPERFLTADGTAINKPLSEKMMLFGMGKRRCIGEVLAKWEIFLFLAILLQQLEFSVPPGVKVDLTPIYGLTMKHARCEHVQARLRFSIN

A short description of assay [14]: NFAT Signaling Pathway (AID 444; active means well fitted curve in either direction with a large enough effect, not every such curve was filed as active;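 further: carbachol stimulus at about its EC50 of 1 µM final; on the % scale 0 is the no-effect control and ±100 the full control effect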). Particulars: Jurkat NFAT-bla M1, carbachol, beta-lactamase ratio, 5 h; at 7.69 µM (top of the series) unless noted. In outline: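 Read-out: CCF4 FRET ratio (460 nm/530 nm) after 1 h RT dye loading, used for %activity and AC50 from titration series. Cells: Jurkat NFAT-β-lactamase/M1 line, treated with compound plus 1 uM carbachol for 5 h, 37 °C.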

Assay [15] can be described thus: Stat Signaling Pathway (AID 446; active means well fitted curve in either direction with a large enough effect, not every such curve was filed as active;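 further: ME-180 cervical cancer cells given 40 pM IL-6 alongside compound; SIE-controlled beta-lactamase reporter measured as 460/530 nm FRET emission ratio; on the % scale 0 is the no-effect control and ±100 the full control effect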). Particulars: ME-180 (cervical carcinoma) SIE beta-lactamase reporter, IL-6 stimulated, 5 h; at 7.69 µM (top of the series) unless noted. In outline:
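IL-6/STAT signaling read in ME-180 cells via an SIE beta-lactamase reporter. Stimulus was 40 pM IL-6 (its AC50) for 5 hrs, so both activation and inhibition register.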

Assay [16] concerns the target Mitogen-activated protein kinase 10 (Mus musculus) (UniProt Q61831). Briefly: JNK3 AlphaScreen Assay (AID 530; active means well fitted curve in either direction with a large enough effect, not every such curve was filed as active). Conditions: JNK3 lysate, c-Jun phosphorylation; series mostly up to 57.1 µM. In outline:
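Compound titrations were preincubated 15 minutes at room temperature with substrate, antibody and pre-activated JNK3-containing HepG2 lysate. Reactions were started with 10 uM ATP and stopped with EDTA-containing bead buffer for AlphaScreen detection.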

For assay [17], the target named is Cytochrome P450 3A4 (Homo sapiens) (UniProt P08684). Briefly: qHTS Assay for Activators of Cytochrome P450 3A4 (AID 885). Further: nearly all actives have a fitted effect of over 65% in size. Particulars: recombinant CYP3A4, Luciferin-PPXE luminescence, 60 min; series mostly up to 57.1 µM. An outline of the steps: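 Quantitative HTS format: compounds preincubated with 20nM human CYP3A4 and Luciferin-PPXE substrate at KM, reaction started by NADPH regeneration, stopped after 60 min, luciferase luminescence read 20 min later.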
Sequence of Cytochrome P450 3A4 (Homo sapiens) (P08684 whole entry, looked up): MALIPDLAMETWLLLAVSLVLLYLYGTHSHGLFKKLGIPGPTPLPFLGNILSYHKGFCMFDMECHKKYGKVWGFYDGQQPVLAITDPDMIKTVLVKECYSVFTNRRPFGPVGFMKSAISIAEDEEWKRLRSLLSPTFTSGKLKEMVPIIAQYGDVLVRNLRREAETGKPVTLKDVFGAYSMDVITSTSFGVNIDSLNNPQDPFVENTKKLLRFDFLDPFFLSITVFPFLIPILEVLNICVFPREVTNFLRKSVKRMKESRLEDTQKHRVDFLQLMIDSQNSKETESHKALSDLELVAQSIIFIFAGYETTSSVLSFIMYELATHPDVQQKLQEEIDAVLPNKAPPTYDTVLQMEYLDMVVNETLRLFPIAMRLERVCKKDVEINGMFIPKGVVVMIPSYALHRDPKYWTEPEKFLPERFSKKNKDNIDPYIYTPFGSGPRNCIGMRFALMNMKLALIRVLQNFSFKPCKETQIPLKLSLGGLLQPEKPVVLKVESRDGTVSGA

Where [18] appears, read: measured here: cell count channel max response.
[19] abbreviates: measured here: lipid channel max response.

Records with an inconclusive call do not appear. Activity calls are given as the source filed them. Unless noted, the call rests on the fitted dose curve; in most records, active means well fitted curve in the direction sought with a large enough effect; inconclusive means small, poorly fitted or top-dose-only effect, or another doubt; inactive means no such curve, though single readings can be large; an effect the other way counts as inactive or inconclusive.

Sequence of Lysosomal acid glucosylceramidase (Homo sapiens) (P04062 whole entry, looked up): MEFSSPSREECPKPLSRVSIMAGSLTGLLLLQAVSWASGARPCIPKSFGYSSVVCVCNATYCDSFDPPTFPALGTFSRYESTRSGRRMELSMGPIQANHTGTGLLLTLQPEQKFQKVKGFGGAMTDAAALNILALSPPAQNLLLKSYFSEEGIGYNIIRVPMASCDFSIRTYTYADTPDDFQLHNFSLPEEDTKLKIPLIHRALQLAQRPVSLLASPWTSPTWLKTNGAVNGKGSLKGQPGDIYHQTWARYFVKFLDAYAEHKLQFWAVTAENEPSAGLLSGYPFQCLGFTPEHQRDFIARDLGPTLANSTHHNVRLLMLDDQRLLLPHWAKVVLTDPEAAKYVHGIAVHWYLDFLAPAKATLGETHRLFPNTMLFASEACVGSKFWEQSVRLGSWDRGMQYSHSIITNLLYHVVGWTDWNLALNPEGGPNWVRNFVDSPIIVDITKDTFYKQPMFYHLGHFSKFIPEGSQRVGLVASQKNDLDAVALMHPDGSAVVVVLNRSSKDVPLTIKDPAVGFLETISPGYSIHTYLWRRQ
Sequence of 3',5'-cyclic-AMP phosphodiesterase 4B (Homo sapiens) (Q07343 whole entry, looked up): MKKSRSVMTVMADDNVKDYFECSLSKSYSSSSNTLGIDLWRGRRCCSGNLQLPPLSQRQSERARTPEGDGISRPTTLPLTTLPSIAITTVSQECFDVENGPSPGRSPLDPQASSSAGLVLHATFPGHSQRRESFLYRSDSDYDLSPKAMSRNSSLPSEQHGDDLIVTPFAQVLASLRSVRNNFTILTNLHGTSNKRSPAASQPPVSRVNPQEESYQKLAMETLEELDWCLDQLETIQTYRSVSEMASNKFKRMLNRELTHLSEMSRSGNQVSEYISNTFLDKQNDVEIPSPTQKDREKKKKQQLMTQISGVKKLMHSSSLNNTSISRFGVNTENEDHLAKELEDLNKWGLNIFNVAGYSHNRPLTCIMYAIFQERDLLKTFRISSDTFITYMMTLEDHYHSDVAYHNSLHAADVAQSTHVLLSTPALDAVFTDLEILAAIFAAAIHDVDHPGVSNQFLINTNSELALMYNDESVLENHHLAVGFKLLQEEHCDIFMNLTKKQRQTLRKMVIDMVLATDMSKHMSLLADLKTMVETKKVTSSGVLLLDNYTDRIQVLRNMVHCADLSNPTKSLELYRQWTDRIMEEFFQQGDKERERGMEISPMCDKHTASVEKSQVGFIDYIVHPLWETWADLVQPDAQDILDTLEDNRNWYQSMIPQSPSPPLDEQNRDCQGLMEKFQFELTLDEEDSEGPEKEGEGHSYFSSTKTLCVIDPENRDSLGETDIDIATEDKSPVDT

With `Cc1cnc(CNc2ncnc3ccc(-c4c(C)noc4C)cc23)cn1`, the Potency in assay [1] is > 11.4 µM (inactive); in assay [3], > 46 µM (inactive); in assay [4], > 46 µM (inactive); in [6] it was 3.98 µM (active); in assay [8] it was 2.51 µM (active); in assay [9] it was 2.82 µM (active). In addition, the Potency in [10] is 3.55 µM (active). The results for the activity change, negative = inhibition in assay [2] and in assay [7] were 12.8% (inactive) and 0.208% (inactive), respectively. The Potency result in [5], in [11] and in assay [12] was “inactive” in each case. Also, the max response in [7] (setting [18]) was found to be 8.76%; in [7] (setting [19]), 7.19%.
As for `CNc1nc(-c2ccccc2CN(C)C)nc2ccccc12`, the Potency in [1] was > 11.4 µM (inactive); in [13], 3.16 µM (active); in assay [3], > 46 µM (inactive); in assay [4] it was > 46 µM (inactive). Also, the values for the activity change, negative = inhibition in assay [14] and in assay [7] were -2.05% (inactive) and 1.92% (inactive), respectively. Also, in assay [15], the activity, negative = inhibition is 17.3% (inactive). For the same compound, in assay [16], the call was inactive. Besides, the Potency entry in assay [17], in assay [8], in assay [9], in assay [10], in assay [11] and in assay [12] was “inactive” each time. For the same compound, the figures for the max response in assay [7] (setting [18]) and in assay [7] (setting [19]) were 7.86% and 7.77%, respectively.
As for `COc1ncc2nc(-c3cccs3)c(=O)n(CCc3ccccc3)c2n1`, the Potency was > 11.4 µM (inactive) in assay [1]; 1.26 µM (active) in assay [13]; > 9.22 µM (inactive) in [3]; > 46 µM (inactive) in assay [4]; 3.16 µM (active) in assay [6]. Moreover, the activity change, negative = inhibition in assay [14] is 11.4% (inactive); in assay [7], 2.39% (inactive). The call in assay [16] was inactive. Also, the Potency entry in [17], in assay [8], in assay [9], in assay [10], in assay [11] and in assay [12] was “inactive” throughout. The max response in assay [7] (setting [18]) is -3.52%; in assay [7] (setting [19]), -2.93%.
On to `CNc1ncncc1-c1c(C)noc1C`, for which the Potency was > 11.4 µM (inactive) in assay [1], > 46 µM (inactive) in assay [3] and > 46 µM (inactive) in [4]. Moreover, the activity change, negative = inhibition was -14.2% (inactive) in [2], -0.793% (inactive) in assay [14] and 7.32% (inactive) in assay [7]. In addition, the activity, negative = inhibition in assay [15] is 11.7% (inactive). Also, the call in assay [16] was inactive. In addition, the Potency entry in [5], in assay [8], in [9], in assay [10], in [11] and in [12] was “inactive” in each case. In addition, the max response was determined as 37% in assay [7] (setting [18]) and 45.6% in assay [7] (setting [19]).

These data come from PubChem BioAssay (NCATS).
